# Laboratory results published in PubChem BioAssay (Tox21).
# Unmarked numbers belong to inactive results. Results filed as inconclusive are left out. The source made the active and inactive calls. Calls follow the shape of the full dose curve.
# Target: Acetylcholinesterase (Homo sapiens) (UniProt P22303)
# Assay: Acetylcholinesterase (AChE) small molecule antagonists: colormetric cell-based qHTS assay (AID 1347395); also: nearly all actives have a fitted effect of over 30% in size
# Conditions: SH-SY5Y cells AChE activity, colorimetric (Ellman); series mostly up to 115 µM; activity, negative = inhibition: at the top concentration
# Procedure, shortened: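 Colorimetric read-out: DTNB detects thiocholine released when cellular AChE in SH-SY5Y cells hydrolyses acetylthiocholine. Cells attached overnight, received compound for 30 min at 37 C, then substrate mix for 90 min at 37 C.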
# % is scaled to controls: 0 for no effect and ±100 for the full control effect.
# Acetylcholinesterase (Homo sapiens), sequence (P22303 whole entry, looked up): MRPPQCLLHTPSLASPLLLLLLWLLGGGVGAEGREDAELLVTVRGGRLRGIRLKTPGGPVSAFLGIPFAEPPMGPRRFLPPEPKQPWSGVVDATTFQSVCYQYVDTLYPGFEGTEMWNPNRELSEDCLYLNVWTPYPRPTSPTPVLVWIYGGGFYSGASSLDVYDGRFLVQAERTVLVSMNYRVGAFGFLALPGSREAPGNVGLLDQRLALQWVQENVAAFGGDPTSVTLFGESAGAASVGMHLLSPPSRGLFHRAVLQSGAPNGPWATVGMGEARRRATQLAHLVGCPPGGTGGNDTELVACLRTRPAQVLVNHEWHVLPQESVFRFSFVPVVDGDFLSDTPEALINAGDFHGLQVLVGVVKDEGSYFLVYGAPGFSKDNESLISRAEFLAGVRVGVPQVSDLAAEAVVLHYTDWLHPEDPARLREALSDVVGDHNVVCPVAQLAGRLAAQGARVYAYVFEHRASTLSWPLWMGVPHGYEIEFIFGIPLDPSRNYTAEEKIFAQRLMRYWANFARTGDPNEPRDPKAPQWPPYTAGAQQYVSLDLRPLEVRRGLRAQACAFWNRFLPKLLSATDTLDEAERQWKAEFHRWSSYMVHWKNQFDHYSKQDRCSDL
SMILES,Potency,"activity, negative = inhibition"
Cc1c(C(=O)O)c(O)cc2c1C(=O)c1c(O)c([C@@H]3O[C@H](CO)[C@@H](O)[C@H](O)[C@H]3O)c(O)c(O)c1C2=O,inactive,–
C=CCOc1cc(Cl)ccc1C(=O)NCCN(CC)CC,–,-6.22% [at 52.9 µM]
Oc1ccc(C2(c3ccc(O)c(C4CCCCC4)c3)CCCCC2)cc1C1CCCCC1,–,4.27%
CC(=O)OCCN(CCOC(C)=O)c1ccc(N=Nc2ccc([N+](=O)[O-])cc2C#N)cc1,–,-5.34%
CC1=CC(C)C(C=O)CC1 (stereo unspecified),–,-0.271%
Cc1cc(=O)[nH]c(=O)[nH]1,–,-0.145%
CCCCOCC(C)O (stereo unspecified),–,0.214%
O=C(NCCN1CCOCC1)c1ccc(Cl)cc1,–,-0.471% [at 52.9 µM]
CC(O)CN(CCN(CC(C)O)CC(C)O)CC(C)O (stereo unspecified),inactive,–
OC1CCCc2ccccc21 (stereo unspecified),–,0.307%
OCCO,inactive,–
CCOc1ccc(NC(C)=O)cc1N,–,0%
CC(C)CCCC(=O)O,–,0.876%
CC(C)C[C@H](NC(=O)[C@H](Cc1ccccc1)NC(=O)c1cnccn1)B(O)O,–,-1.51% [at 52.9 µM]
Cc1ccc(O)c2ncccc12,–,2.32% [at 52.9 µM]
OC(CCN1CCCCC1)(c1ccccc1)c1ccccc1,–,1.26% [at 52.9 µM]

# Target: Acetylcholinesterase (Homo sapiens) (UniProt P22303)
# Assay: Acetylcholinesterase (AChE) small molecule antagonists: enzyme-based qHTS assay (AID 1347397); also: nearly all actives have a fitted effect of over 55% in size
# Conditions: Potency: AChE enzyme activity inhibition; outcome: AChE enzyme activity inhibition; series mostly up to 115 µM; activity change, negative = inhibition: at the top concentration
# Procedure, shortened: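 Compound or DMSO vehicle was pin-transferred onto recombinant human AChE (50 mU/mL as dispensed) and left 30 min at room temperature. Acetylthiocholine with DTNB then started the reaction, read colorimetrically 10 min later.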
SMILES,"activity change, negative = inhibition",Potency
NCCCC[C@H](N[C@@H](CCc1ccccc1)C(=O)O)C(=O)N1CCC[C@H]1C(=O)O,0.0991% [at 53 µM],–
CCCCC(CC)COC(=O)c1ccc(O)cc1 (stereo unspecified),–,inactive
C=Cc1ccncc1,0.0197%,–
Fc1ccccc1[C@@H](F)COC1CCC(Nc2ncnc3[nH]ncc23)CC1 (stereo partly specified),0.197%,–
C=Cc1ccccc1,-2.04%,–
CC(=O)OCCC(C)C,–,inactive
C=C(C)C(=O)OCCOP(=O)(O)O,0.746%,–
Cc1ccccc1N=C(N)Nc1ccccc1C,-1.9%,–
CCCCC(C)C(=O)O (stereo unspecified),-0.694%,–
CC(C)(C)CCCCCCOC(=O)c1ccccc1C(=O)OCCCCCCC(C)(C)C,-0.278%,–
CCCCC[Si](OCC)(OCC)OCC,-6.51%,–
CC(C)=CCC/C(C)=C/CC/C(C)=C/C(=O)OCC(=O)[C@@]1(O)CC[C@H]2[C@@H]3CCC4=CC(=O)C=C[C@]4(C)[C@H]3[C@@H](O)C[C@@]21C,-17.9% [at 53 µM],–
CCCc1c(OCCCOc2ccc(OCC(=O)O)cc2)ccc(C(C)=O)c1O,1.57%,–
Nc1cccc(S(=O)(=O)c2cccc(N)c2)c1,0.259%,–
ClC(c1ccccc1)(c1ccccc1)c1ccccc1,0.273%,–
NC(=S)NC(N)=S,2.02%,–
O=[N+]([O-])c1c(Cl)cc(Cl)cc1Cl,0.552%,–
CC(C)OC(=O)COc1ccc(Cl)cc1Cl,–,inactive
Oc1ccc2c(c1)-c1ccccc1C2,0.526%,–
O=C(/C=C/c1ccccc1)OCc1ccccc1,–,inactive

SMILES,"activity change, negative = inhibition",Potency
CCC1(C)CC(=O)NC1=O (stereo unspecified),0.406% [at 53 µM],–
CC(C)=CC=O,1.5%,–
COc1ccc(C(Cl)=C(c2ccc(OC)cc2)c2ccc(OC)cc2)cc1,–,inactive
CC(C)(N)CO,–,inactive
Cc1c(C(=O)O)c(O)cc2c1C(=O)c1c(O)c([C@@H]3O[C@H](CO)[C@@H](O)[C@H](O)[C@H]3O)c(O)c(O)c1C2=O,–,inactive
C=CCOc1cc(Cl)ccc1C(=O)NCCN(CC)CC,0.0377% [at 53 µM],–
Oc1ccc(C2(c3ccc(O)c(C4CCCCC4)c3)CCCCC2)cc1C1CCCCC1,0.939%,–
CC(=O)OCCN(CCOC(C)=O)c1ccc(N=Nc2ccc([N+](=O)[O-])cc2C#N)cc1,-1.37%,–
CC1=CC(C)C(C=O)CC1 (stereo unspecified),-0.35%,–
Cc1cc(=O)[nH]c(=O)[nH]1,-1.77%,–
CCCCOCC(C)O (stereo unspecified),0.409%,–
O=C(NCCN1CCOCC1)c1ccc(Cl)cc1,-0.401% [at 53 µM],–
CC(O)CN(CCN(CC(C)O)CC(C)O)CC(C)O (stereo unspecified),–,inactive
OC1CCCc2ccccc21 (stereo unspecified),0.177%,–
OCCO,–,inactive
CCOc1ccc(NC(C)=O)cc1N,1.23%,–
CC(C)CCCC(=O)O,0.256%,–
CC(C)C[C@H](NC(=O)[C@H](Cc1ccccc1)NC(=O)c1cnccn1)B(O)O,-0.125% [at 53 µM],–
Cc1ccc(O)c2ncccc12,3.13% [at 53 µM],–
OC(CCN1CCCCC1)(c1ccccc1)c1ccccc1,0.0082% [at 53 µM],–

# Target: Acetylcholinesterase (Homo sapiens) (UniProt P22303)
# Assay: Acetylcholinesterase (AChE) small molecule antagonists: fluorescence cell-based qHTS assay (AID 1347398); also: nearly all actives have a fitted effect of over 50% in size
# Conditions: SH-SY5Y cells; Potency: AChE activity; outcome: AChE activity; series mostly up to 115 µM; activity change, negative = inhibition: at the top concentration
# Procedure, shortened: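 Using neuroblastoma SH-SY5Y cells as the enzyme source, test chemicals are preincubated 30 min at 37 C; AChE-driven acetylthiocholine cleavage is then quantified by thiocholine-dependent Thiolite Green fluorescence after 40 min at room temperature.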
SMILES,"activity change, negative = inhibition",Potency
NCCCC[C@H](N[C@@H](CCc1ccccc1)C(=O)O)C(=O)N1CCC[C@H]1C(=O)O,4.71% [at 53.7 µM],–
CCCCC(CC)COC(=O)c1ccc(O)cc1 (stereo unspecified),-19%,–
C=Cc1ccncc1,3.56%,–
Fc1ccccc1[C@@H](F)COC1CCC(Nc2ncnc3[nH]ncc23)CC1 (stereo partly specified),-27.7%,–
C=Cc1ccccc1,-0.705%,–
CC(=O)OCCC(C)C,–,inactive
C=C(C)C(=O)OCCOP(=O)(O)O,1.37%,–
Cc1ccccc1N=C(N)Nc1ccccc1C,-14%,–
CCCCC(C)C(=O)O (stereo unspecified),4.56%,–
CC(C)(C)CCCCCCOC(=O)c1ccccc1C(=O)OCCCCCCC(C)(C)C,-8.66%,–
CCCCC[Si](OCC)(OCC)OCC,-5.65%,–
CC(C)=CCC/C(C)=C/CC/C(C)=C/C(=O)OCC(=O)[C@@]1(O)CC[C@H]2[C@@H]3CCC4=CC(=O)C=C[C@]4(C)[C@H]3[C@@H](O)C[C@@]21C,-3.58% [at 53.7 µM],–
CCCc1c(OCCCOc2ccc(OCC(=O)O)cc2)ccc(C(C)=O)c1O,1.56%,–
Nc1cccc(S(=O)(=O)c2cccc(N)c2)c1,3.75%,–
ClC(c1ccccc1)(c1ccccc1)c1ccccc1,-0.6%,–
NC(=S)NC(N)=S,33.3%,–
O=[N+]([O-])c1c(Cl)cc(Cl)cc1Cl,5.98%,–
CC(C)OC(=O)COc1ccc(Cl)cc1Cl,–,inactive
Oc1ccc2c(c1)-c1ccccc1C2,-3.19%,–
O=C(/C=C/c1ccccc1)OCc1ccccc1,–,inactive

SMILES,"activity change, negative = inhibition",Potency
CCC1(C)CC(=O)NC1=O (stereo unspecified),28.3% [at 53.7 µM],–
CC(C)=CC=O,-6.73%,–
COc1ccc(C(Cl)=C(c2ccc(OC)cc2)c2ccc(OC)cc2)cc1,–,inactive
CC(C)(N)CO,–,inactive
Cc1c(C(=O)O)c(O)cc2c1C(=O)c1c(O)c([C@@H]3O[C@H](CO)[C@@H](O)[C@H](O)[C@H]3O)c(O)c(O)c1C2=O,–,inactive
C=CCOc1cc(Cl)ccc1C(=O)NCCN(CC)CC,-23.4% [at 53.7 µM],–
Oc1ccc(C2(c3ccc(O)c(C4CCCCC4)c3)CCCCC2)cc1C1CCCCC1,1.79%,–
CC(=O)OCCN(CCOC(C)=O)c1ccc(N=Nc2ccc([N+](=O)[O-])cc2C#N)cc1,-1.22%,–
CC1=CC(C)C(C=O)CC1 (stereo unspecified),3.68%,–
Cc1cc(=O)[nH]c(=O)[nH]1,-0.593%,–
CCCCOCC(C)O (stereo unspecified),6.58%,–
O=C(NCCN1CCOCC1)c1ccc(Cl)cc1,19.9% [at 53.7 µM],–
CC(O)CN(CCN(CC(C)O)CC(C)O)CC(C)O (stereo unspecified),–,inactive
OC1CCCc2ccccc21 (stereo unspecified),0.533%,–
OCCO,–,inactive
CCOc1ccc(NC(C)=O)cc1N,0.82%,–
CC(C)CCCC(=O)O,4.73%,–
CC(C)C[C@H](NC(=O)[C@H](Cc1ccccc1)NC(=O)c1cnccn1)B(O)O,-16% [at 53.7 µM],–
Cc1ccc(O)c2ncccc12,4.55% [at 53.7 µM],–
OC(CCN1CCCCC1)(c1ccccc1)c1ccccc1,12% [at 53.7 µM],–
